Assay results as given in PubChem BioAssay (EPA / NIEHS).
Calls of active or inactive are those of the source. How the source made its calls: active means hit-call score of the fitted dose curve at least 0.9, where 1 is the maximum; inactive means score below 0.9.

What was measured:
[1] = ATG_GLI_CIS: Attagene CIS-FACTORIAL HepG2 Assay for human Zinc Finger Protein GLI1 (AID 2282945); settings: HepG2, Attagene cis-factorial reporter mRNA, GLI element; actives raise or lower the signal
Procedure, shortened: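 HepG2 cells transiently transfected with cis-promoter multiplexed reporter units report endogenous transcription factor activity. After 24 h chemical exposure, reporter mRNA was quantified by RT-PCR, 6-FAM labelling, HpaI digestion and capillary electrophoresis, with bidirectional fitting against DMSO.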

[2] = ATG_GRE_CIS: Attagene CIS-FACTORIAL HepG2 Assay for human Glucocorticoid Response Elements (GRE) (AID 2282947); settings: HepG2 GRE cis-reporter, Attagene multiplex mRNA; actives raise or lower the signal
Procedure, shortened: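 HepG2, transient cis-reporter transfection, 24 h. Reporter mRNA: RT-PCR then CE, fluorescence. Fit both directions vs DMSO.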

[3] = ATG_ISRE_CIS: Attagene CIS-FACTORIAL HepG2 Assay for human Interferon Regulatory Factor 1 (IRF1) binding to an Interferon-Stimulated Response Element (ISRE) (AID 2282948); settings: HepG2 ISRE cis-reporter (Attagene), mRNA transcription readout; actives raise or lower the signal
Procedure, shortened: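 Signal reflects induction or loss of ISRE-linked reporter mRNA in transiently transfected HepG2 cells after a 24 h treatment, detected by fluorescent RT-PCR fragments on capillary electrophoresis and normalised to DMSO.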

[4] = ATG_M_32_CIS: Attagene CIS-FACTORIAL HepG2 Assay for M32 Transcription Factor (Internal Marker) (AID 2282949); settings: HepG2 Attagene cis-factorial M32 reporter, mRNA; actives raise or lower the signal;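 further: background control marker of the multiplexed CIS panel rather than a real target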
Procedure, shortened: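 Transient MRTU transfection of HepG2; 24 h compound treatment; TriZol RNA, oligo(dT) RT, reporter PCR, 6-FAM primer extension, HpaI cut, CE. Gain/loss of signal vs DMSO.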

[5] = ATG_M_06_CIS: Attagene CIS-FACTORIAL HepG2 Assay for M06 Transcription Factor (Internal Marker) (AID 2282950); settings: HepG2 Attagene CIS-FACTORIAL M06 internal marker reporter; actives raise or lower the signal
Procedure, shortened: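 HepG2 cells transiently transfected with cis-regulated multiple reporter transcription units were exposed to chemical for 24 h; reporter mRNA was quantified by RT-PCR, 6-FAM primer labelling, HpaI digestion and capillary electrophoresis, fitted bidirectionally against DMSO.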

[6] = target: Hypoxia-inducible factor 1-alpha (Homo sapiens) (UniProt Q16665); test: ATG_HIF1a_CIS: Attagene CIS-FACTORIAL HepG2 Assay for human Hypoxia Inducible Factor 1 (HIF1A) (AID 2282951); settings: HepG2 Attagene cis-factorial HIF1a reporter transcription; actives raise or lower the signal
Procedure, shortened: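 Dosed 24 h, transfected HepG2 cells yielded total RNA whose reporter transcripts were RT-PCR-amplified and sized by capillary electrophoresis using fluorescent labelling; DMSO defined baseline, with gain and loss of signal both fitted.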

[7] = target: Hepatocyte nuclear factor 6 (Homo sapiens) (UniProt Q9UBC0); test: ATG_HNF6_CIS: Attagene CIS-FACTORIAL HepG2 Assay for human Hepatocyte Nuclear Factor 6 (HNF6) (AID 2282952); settings: HepG2 Attagene cis-factorial HNF6 reporter transcription; actives raise or lower the signal
Procedure, shortened: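 First, HepG2 cells were transfected with the multiplexed cis reporter library and dosed with chemical for 24 h. Next, RNA was reverse-transcribed, PCR-amplified and fluorescently labelled. Finally, HpaI-digested fragments were read by capillary electrophoresis.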

[8] = ATG_MRE_CIS: Attagene CIS-FACTORIAL HepG2 Assay for human Metal Responsive Element (MRE) (AID 2282954); settings: HepG2 MRE cis-reporter transcription, Attagene multiplex; actives raise or lower the signal
Procedure, shortened: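 Readout: capillary electrophoresis of 6-FAM-labelled, HpaI-digested RT-PCR reporter products. System: HepG2 cells carrying transient multiplexed cis reporters, dosed 24 h. Analysis: bidirectional fit, DMSO baseline.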

[9] = ATG_PBREM_CIS: Attagene CIS-FACTORIAL HepG2 Assay for human Phenobarbital-responsive Enhancer Module (PBREM) (AID 2282955); settings: HepG2 PBREM cis-reporter, Attagene multiplexed transcription; actives raise or lower the signal
Procedure, shortened: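 Transfected liver-derived HepG2 cells exposed 24 h; PBREM reporter transcript quantified via RT-PCR and capillary electrophoresis, with activity in either direction referenced to DMSO.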

[10] = ATG_PXRE_CIS: Attagene CIS-FACTORIAL HepG2 Assay for human Pregnane X Receptor Element (PXRE) (AID 2282957); settings: HepG2 Attagene CIS-FACTORIAL PXRE reporter, mRNA; actives raise or lower the signal
Procedure, shortened: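 After a 24 h chemical incubation, total RNA from transfected HepG2 cells was reverse-transcribed and reporter cDNA amplified, FAM-labeled, HpaI-digested and sized by capillary electrophoresis. DMSO served as baseline for bidirectional curve fitting.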

[11] = ATG_PPRE_CIS: Attagene CIS-FACTORIAL HepG2 Assay for human Peroxisome Proliferator-activated Response Element (PPRE) (AID 2282958); settings: HepG2 PPRE cis-element reporter, Attagene transcription factor profiling; actives raise or lower the signal
Procedure, shortened: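 Measured endpoint: PPRE-controlled reporter mRNA, detected by RT-PCR and capillary electrophoresis fluorescence, from transiently transfected HepG2 cells 24 h after dosing. Curves fitted in both directions using DMSO baseline.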

[12] = ATG_RORE_CIS: Attagene CIS-FACTORIAL HepG2 Assay for human RAR-related Orphan Receptor Element (RORE) (AID 2282959); settings: HepG2 Attagene cis-factorial RORE reporter, mRNA; actives raise or lower the signal
Procedure, shortened: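 Transiently transfected HepG2 reporter cells were treated 24 h. Reporter transcripts were detected by RT-PCR and capillary electrophoresis, with bidirectional fitting against DMSO.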

[13] = ATG_Sox_CIS: Attagene CIS-FACTORIAL HepG2 Assay for human SRY-box transcription factor (SOX) (AID 2282960); settings: HepG2 Attagene cis-factorial SOX reporter, mRNA; actives raise or lower the signal
Procedure, shortened: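 Gain- or loss-of-signal endpoint, fitted bidirectionally with DMSO as negative control. Based on reporter mRNA from transfected HepG2 cells harvested 24 h post-treatment and quantified via RT-PCR and capillary electrophoresis.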

[14] = target: Transcription factor Sp1 (Homo sapiens) (UniProt P08047); test: ATG_Sp1_CIS: Attagene CIS-FACTORIAL HepG2 Assay for human Specificity Protein 1 (Sp1) (AID 2282961); settings: HepG2 Sp1 cis-reporter transcription, actives raise or lower the signal
Procedure, shortened: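 Endpoint reflects endogenous Sp1 transcriptional activity, not an exogenous fusion protein: HepG2 cells with transfected cis-regulated reporters, 24 h dosing, RT-PCR/capillary electrophoresis mRNA read-out, DMSO-normalised bidirectional fit.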

[15] = target: Signal transducer and activator of transcription 3 (Homo sapiens) (UniProt P40763); test: ATG_STAT3_CIS: Attagene CIS-FACTORIAL HepG2 Assay for human Signal Transducer and Activator of Transcription 3 (STAT3) (AID 2282963); settings: HepG2, Attagene cis-factorial STAT3 reporter transcription; actives raise or lower the signal
Procedure, shortened: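 Uses human liver HepG2 transiently carrying cis-regulated reporter transcription units. Following 24 h dosing, reporter mRNA induction was detected by RT-PCR and capillary electrophoresis, analysed bidirectionally versus DMSO.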

[16] = ATG_TA_CIS: Attagene CIS-FACTORIAL HepG2 Assay for human TA Basal Promoter (AID 2282964); settings: HepG2 Attagene CIS-factorial TA basal promoter reporter; actives raise or lower the signal
Procedure, shortened: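 HepG2 cells transiently transfected with multiplexed cis-promoter reporter units, dosed 24 h. Reporter mRNA measured by RT-PCR, 6-FAM labelling, HpaI digestion and capillary electrophoresis; bidirectional fit versus DMSO baseline, serving as background control.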

[17] = target: Paired box protein Pax-6 (Homo sapiens) (UniProt P26367); test: ATG_Pax6_CIS: Attagene CIS-FACTORIAL HepG2 Assay for human Paired Box 6 (PAX6) (AID 2282956); settings: HepG2 CIS-FACTORIAL PAX6 reporter transcription, RNA readout; actives raise or lower the signal
Procedure, shortened: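 Values derive from bidirectional curve fitting of reporter mRNA signal relative to DMSO. HepG2 cells bearing transfected cis-regulated MRTUs were exposed for 24 h; transcripts were read by RT-PCR and capillary electrophoresis.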

[18] = ATG_SREBP_CIS: Attagene CIS-FACTORIAL HepG2 Assay for human Sterol Regulatory Element Binding (SREBP) (AID 2282962); settings: HepG2 Attagene cis-factorial SREBP reporter, mRNA; actives raise or lower the signal
Procedure, shortened: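 Values derive from bidirectional curve fitting with DMSO as baseline. The underlying measurement is reporter mRNA from cis-element-regulated units in transiently transfected HepG2, quantified by RT-PCR and capillary electrophoresis after 24 h exposure.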

[19] = target: Heat shock factor protein 1 (Homo sapiens) (UniProt Q00613); test: ATG_HSE_CIS: Attagene CIS-FACTORIAL HepG2 Assay for human Heat Shock Transcription Factor 1 (HSE) (AID 2282953); settings: HepG2 HSE cis-reporter, Attagene RNA transcription; actives raise or lower the signal
Procedure, shortened: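 HepG2 cells transiently transfected with multiple reporter transcription units under cis-regulatory promoter control, measuring endogenous transcription factor activity. After 24 h chemical exposure, reporter mRNA quantified by RT-PCR, fluorescent labelling, HpaI digestion and capillary electrophoresis; bidirectional fit versus DMSO.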

[20] = target: Bile acid receptor (Homo sapiens) (UniProt Q96RI1); test: ATG_IR1_CIS: Attagene CIS-FACTORIAL HepG2 Assay for human Nuclear Receptor Subfamily 1 Group H Member 4 (NR1H4), IR1 submotif (AID 2282946); settings: IR1 reporter transcription, actives raise or lower the signal
Procedure, shortened: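 Readout: reporter transcript levels by RT-PCR with fluorescent capillary electrophoresis, from HepG2 cells transiently transfected with multiplexed cis-regulated reporters and dosed 24 h. Gain- or loss-of-signal fitted versus DMSO negative control.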

Measured: AC50

Chain of Signal transducer and activator of transcription 3 (Homo sapiens) (P40763 whole entry, looked up): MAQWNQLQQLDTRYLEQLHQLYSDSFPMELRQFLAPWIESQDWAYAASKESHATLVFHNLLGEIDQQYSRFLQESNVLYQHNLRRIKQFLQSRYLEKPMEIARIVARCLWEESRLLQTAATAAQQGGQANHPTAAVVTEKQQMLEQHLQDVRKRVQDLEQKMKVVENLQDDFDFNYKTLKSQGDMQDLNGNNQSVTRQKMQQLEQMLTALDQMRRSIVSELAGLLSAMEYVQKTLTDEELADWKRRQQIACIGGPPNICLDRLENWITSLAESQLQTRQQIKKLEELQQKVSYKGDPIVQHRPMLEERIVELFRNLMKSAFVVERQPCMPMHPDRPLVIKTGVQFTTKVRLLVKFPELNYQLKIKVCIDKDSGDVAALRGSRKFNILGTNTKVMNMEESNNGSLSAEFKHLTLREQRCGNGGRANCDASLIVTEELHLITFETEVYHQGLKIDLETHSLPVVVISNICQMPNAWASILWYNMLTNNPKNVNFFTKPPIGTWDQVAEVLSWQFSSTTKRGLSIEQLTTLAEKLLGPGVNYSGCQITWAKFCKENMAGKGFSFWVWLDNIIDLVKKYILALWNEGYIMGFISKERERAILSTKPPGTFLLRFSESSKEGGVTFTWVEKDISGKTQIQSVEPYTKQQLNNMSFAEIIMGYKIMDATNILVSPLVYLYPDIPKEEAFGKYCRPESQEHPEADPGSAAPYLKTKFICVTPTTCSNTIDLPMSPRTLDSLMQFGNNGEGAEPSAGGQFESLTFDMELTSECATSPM
Chain of Hepatocyte nuclear factor 6 (Homo sapiens) (Q9UBC0 whole entry, looked up, the tested form may be a part): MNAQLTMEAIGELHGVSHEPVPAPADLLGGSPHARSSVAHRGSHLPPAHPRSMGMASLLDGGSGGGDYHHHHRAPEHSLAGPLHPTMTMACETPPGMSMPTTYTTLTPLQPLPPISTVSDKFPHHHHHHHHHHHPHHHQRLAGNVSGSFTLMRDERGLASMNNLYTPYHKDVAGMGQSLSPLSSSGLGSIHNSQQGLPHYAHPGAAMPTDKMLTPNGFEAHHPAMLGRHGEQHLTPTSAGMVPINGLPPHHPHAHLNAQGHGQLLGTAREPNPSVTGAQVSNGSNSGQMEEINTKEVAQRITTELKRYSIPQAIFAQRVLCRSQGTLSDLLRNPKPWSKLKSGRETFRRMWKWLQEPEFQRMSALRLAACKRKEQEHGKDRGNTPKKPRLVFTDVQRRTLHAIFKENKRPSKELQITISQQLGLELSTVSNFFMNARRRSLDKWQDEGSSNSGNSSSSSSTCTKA
Chain of Hypoxia-inducible factor 1-alpha (Homo sapiens) (Q16665 whole entry, looked up): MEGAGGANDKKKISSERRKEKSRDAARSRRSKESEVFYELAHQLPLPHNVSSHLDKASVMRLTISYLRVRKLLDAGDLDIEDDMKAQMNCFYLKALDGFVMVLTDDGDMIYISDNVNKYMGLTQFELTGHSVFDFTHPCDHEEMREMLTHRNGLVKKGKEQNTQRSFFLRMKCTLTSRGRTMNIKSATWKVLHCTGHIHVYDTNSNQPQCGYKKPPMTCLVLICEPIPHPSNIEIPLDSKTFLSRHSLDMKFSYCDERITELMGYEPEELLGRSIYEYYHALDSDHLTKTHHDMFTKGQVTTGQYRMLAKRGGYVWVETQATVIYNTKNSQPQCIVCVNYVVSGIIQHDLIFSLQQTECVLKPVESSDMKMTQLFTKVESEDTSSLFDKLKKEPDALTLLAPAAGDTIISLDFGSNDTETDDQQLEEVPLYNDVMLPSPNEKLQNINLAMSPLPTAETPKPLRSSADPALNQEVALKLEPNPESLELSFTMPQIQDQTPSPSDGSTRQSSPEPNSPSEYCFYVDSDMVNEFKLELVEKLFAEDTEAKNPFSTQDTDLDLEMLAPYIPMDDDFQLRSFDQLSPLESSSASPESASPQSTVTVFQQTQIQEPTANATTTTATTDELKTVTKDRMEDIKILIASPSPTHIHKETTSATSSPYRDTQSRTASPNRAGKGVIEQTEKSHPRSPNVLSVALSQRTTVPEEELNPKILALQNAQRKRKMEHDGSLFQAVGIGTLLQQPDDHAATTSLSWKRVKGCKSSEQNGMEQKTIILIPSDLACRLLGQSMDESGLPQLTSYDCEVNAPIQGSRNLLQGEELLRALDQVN
Chain of Bile acid receptor (Homo sapiens) (Q96RI1 whole entry, looked up): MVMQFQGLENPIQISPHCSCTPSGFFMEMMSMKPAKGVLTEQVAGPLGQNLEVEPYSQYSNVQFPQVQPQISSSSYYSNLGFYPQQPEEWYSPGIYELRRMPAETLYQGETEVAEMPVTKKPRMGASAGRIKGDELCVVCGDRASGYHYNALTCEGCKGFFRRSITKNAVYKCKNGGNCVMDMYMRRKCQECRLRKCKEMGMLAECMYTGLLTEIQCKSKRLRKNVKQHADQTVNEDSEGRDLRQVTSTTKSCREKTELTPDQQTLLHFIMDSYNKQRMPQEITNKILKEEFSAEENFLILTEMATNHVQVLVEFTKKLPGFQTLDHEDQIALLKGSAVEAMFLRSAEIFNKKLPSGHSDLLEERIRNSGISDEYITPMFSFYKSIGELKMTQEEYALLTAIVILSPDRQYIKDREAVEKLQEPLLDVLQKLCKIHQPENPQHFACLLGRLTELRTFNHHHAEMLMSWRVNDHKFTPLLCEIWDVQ
Chain of Paired box protein Pax-6 (Homo sapiens) (P26367 whole entry, looked up): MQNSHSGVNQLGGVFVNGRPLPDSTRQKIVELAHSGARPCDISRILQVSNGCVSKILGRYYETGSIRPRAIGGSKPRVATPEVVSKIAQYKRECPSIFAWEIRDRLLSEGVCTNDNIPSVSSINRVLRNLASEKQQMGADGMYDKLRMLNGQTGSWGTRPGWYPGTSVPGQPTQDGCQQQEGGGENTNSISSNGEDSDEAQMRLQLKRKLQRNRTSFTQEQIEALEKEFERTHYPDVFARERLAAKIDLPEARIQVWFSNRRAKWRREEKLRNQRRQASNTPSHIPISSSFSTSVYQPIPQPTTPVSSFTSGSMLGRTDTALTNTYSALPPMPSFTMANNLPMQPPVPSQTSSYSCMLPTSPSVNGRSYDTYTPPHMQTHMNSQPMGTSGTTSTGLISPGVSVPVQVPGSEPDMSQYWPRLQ
Chain of Transcription factor Sp1 (Homo sapiens) (P08047 whole entry, looked up, the tested form may be a part): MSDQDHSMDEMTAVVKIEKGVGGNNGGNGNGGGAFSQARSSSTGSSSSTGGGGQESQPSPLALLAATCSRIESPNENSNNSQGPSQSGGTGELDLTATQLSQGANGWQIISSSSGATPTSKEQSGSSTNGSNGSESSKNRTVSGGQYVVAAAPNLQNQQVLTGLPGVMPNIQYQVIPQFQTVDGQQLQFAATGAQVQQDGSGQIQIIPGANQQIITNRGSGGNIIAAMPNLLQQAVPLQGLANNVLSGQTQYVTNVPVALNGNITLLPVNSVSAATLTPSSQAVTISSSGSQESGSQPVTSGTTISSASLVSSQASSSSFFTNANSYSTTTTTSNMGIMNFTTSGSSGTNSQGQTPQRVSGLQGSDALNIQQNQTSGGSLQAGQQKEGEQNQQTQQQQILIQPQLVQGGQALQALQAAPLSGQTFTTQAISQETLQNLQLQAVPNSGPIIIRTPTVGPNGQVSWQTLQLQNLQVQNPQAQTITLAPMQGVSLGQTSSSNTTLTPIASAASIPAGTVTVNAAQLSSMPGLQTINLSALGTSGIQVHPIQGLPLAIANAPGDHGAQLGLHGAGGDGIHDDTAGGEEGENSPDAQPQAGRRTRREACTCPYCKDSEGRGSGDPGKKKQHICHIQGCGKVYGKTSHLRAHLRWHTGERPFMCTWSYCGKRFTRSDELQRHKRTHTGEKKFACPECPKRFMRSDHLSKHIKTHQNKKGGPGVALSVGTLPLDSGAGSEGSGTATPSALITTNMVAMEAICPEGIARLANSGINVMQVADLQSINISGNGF
Chain of Heat shock factor protein 1 (Homo sapiens) (Q00613 whole entry, looked up): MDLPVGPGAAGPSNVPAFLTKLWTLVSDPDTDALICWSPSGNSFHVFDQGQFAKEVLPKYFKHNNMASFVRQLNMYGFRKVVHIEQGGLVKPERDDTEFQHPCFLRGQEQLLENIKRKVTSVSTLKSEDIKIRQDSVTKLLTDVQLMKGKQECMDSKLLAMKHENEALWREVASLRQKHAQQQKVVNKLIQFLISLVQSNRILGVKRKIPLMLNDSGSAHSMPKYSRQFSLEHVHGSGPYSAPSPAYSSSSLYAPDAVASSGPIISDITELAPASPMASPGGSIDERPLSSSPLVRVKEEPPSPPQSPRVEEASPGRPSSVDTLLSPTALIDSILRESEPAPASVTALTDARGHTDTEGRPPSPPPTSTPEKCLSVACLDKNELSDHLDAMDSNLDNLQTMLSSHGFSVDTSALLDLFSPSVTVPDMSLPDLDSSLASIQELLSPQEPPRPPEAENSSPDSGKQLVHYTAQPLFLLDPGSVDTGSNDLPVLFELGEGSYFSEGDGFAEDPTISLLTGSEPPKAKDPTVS

Oc1ccccc1Cc1ccccc1O
active: [3] 149 µM | [6] 134 µM | [8] 124 µM | [10] 26.3 µM
not listed: [17] | [18] | [19] | [20]
inactive: all other assays above

Nc1ccnc(=O)[nH]1
not listed: [9] | [14] | [19] | [20]
inactive: all other assays above

CCCCCCCO
active: [10] 39.1 µM
not listed: [7] | [11] | [12] | [19] | [20]
inactive: all other assays above

O=C1CCCCCCCCCCCN1
active: [10] 8.77 µM
not listed: [7] | [11] | [16] | [20]
inactive: all other assays above

CCCCNS(=O)(=O)c1ccc(C)cc1
active: [10] 27.5 µM
not listed: [7] | [16] | [20]
inactive: all other assays above

CC(Cl)COP(=O)(OCC(C)Cl)OCC(C)Cl (centres undefined)
active: [10] 4.13 µM
not listed: [7] | [19] | [20]
inactive: all other assays above

CC1=CP(=O)(c2ccccc2)CC1 (centres undefined)
active: [10] 27.6 µM
not listed: [1] | [9] | [14]
inactive: all other assays above

CC1CCC(C(C)(C)S)C(=O)C1 (centres undefined)
active: [10] 2.13 µM
not listed: [1] | [2] | [9]
inactive: all other assays above

CCCCCCCOC(=O)c1ccc(O)cc1
active: [20] 50.9 µM | [6] 59.9 µM | [8] 52.6 µM | [13] 33.4 µM | [14] 33.4 µM
not listed: [1] | [7] | [11] | [16]
inactive: all other assays above

NC(=O)Nc1ccccc1
not listed: [1] | [7] | [11] | [20]
inactive: all other assays above

CN1CCN(C)CC1
not listed: [1] | [9] | [16] | [18]
inactive: all other assays above

N#CC1(N)CCCCC1
not listed: [1] | [7] | [11] | [15] | [20]
inactive: all other assays above
